Screening data from PubChem.
Compounds with a hit are over-represented: about 3.4% of the library has one in this group of screens.
TRPM1 prom inh: MITF TRPM1 promoter inhibition in SK-MEL-5 cells | 330,000 compounds, 0.83% hits | inhibition, % at 12.5 µM | SK-MEL-5 TRPM1 promoter luciferase, 24 h;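 active = mean inhibition across replicates of 60% or more, whatever share of single replicates reaches that level; inconclusive = some that reach 60%, reason not given; inactive = mean inhibition across replicates below 60%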
TROY signal inh: TROY signaling inhibition | Q293 LMP1-TROYcd NF-kB luciferase reporter, 4 h | 360,000 compounds, 0.98% hits | inhibition, % at 10 µM | AID 1347056;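 active = compounds whose plate-normalised and pattern-corrected inhibition of the luciferase reporter signal at the single screening dose is 50% or more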
EBV LMP1 NFkB: inhibitors of Epstein-Barr LMP1-induced NF-kappaB reporter | inhibition, % at 12.5 µM | 350,000 compounds, 0.69% hits | LMP1-induced NF-kappaB luciferase reporter cells, luminescence; in the data active = inhibition above about 41%; inconclusive = no clear call, values can overlap the other calls
TWEAK Fn14 block: TWEAK-Fn14 signaling inhibition | inhibition, % at 10 µM | AID 1159606 | 360,000 compounds, 2% hits | TWEAK-stimulated Fn14 reporter cells, luciferase luminescence, 8 h; in the data active = inhibition above about 50%
HIF-2a inh: blocks HIF-2a reporter activity; inhibition, % at 18.8 µM; AID 624352; 360,000 compounds, 0.72% hits; 786-0 RCC cells HIF-2a reporter, luciferase luminescence, overnight;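 active = inhibition of the luminescence signal of 40% or more relative to plate controls, in a single-dose primary screen at 18.75 µM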
Shn3 3UTR inh: inhibitors of Schnurri-3 3'UTR reporter in osteoblasts; Clone20 osteoblast Shn3 3'UTR firefly luciferase, 24 h; inhibition, % at 12.5 µM; 360,000 compounds, 0.52% hits;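 active = mean inhibition of at least 75% with every replicate also reaching 75%; inconclusive = mean inhibition at least 75% but some replicate below; inactive = mean inhibition below 75%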
Each line names hits and unclear results; the compound was inactive in the other large screens; ! = not confirmed by another sample.

Cc1ccccc1C(=O)N1CCC(C(=O)OCc2ccccc2Cl)CC1	none
CCc1nc2c(OCc3ccc(F)cc3)cccn2c1N(C)C(=O)C(C)C	none (no result: TRPM1 prom inh, EBV LMP1 NFkB)
CN(C)CCCC1(c2ccc(F)cc2)OCc2cc(C#N)ccc21 (stereo unspecified)	EBV LMP1 NFkB 54.2
CC(C)(C)c1ccc(C(=O)CCC(=O)OCC(=O)NCCc2ccc(S(N)(=O)=O)cc2)cc1	none
CC1=CCC2([N+](=O)[O-])CN(CC(=O)O)CC1([N+](=O)[O-])C2 (stereo unspecified)	none
O=C(NC1CC1)C1=C[C@@H](c2ccc(Br)cc2)C[C@@H](OCCCCO)O1	TROY signal inh 50.5
COC(=O)CSC1=C(C#N)C(=O)NC(c2ccccc2)S1 (stereo unspecified)	TRPM1 prom inh 74
COc1ccc(-c2csc(NC(=O)C3=NN(c4ccccc4)C(=O)CC3)n2)cc1	TWEAK Fn14 block 87.6
O=C(c1cnn2c(C(F)F)cc(-c3ccccc3)nc12)N1CCN(Cc2ccc3c(c2)OCO3)CC1	none
COc1ccc(C(=O)Nc2ccc3ccccc3n2)c(OC)c1OC	TROY signal inh 72.2, TWEAK Fn14 block 88.4
O=C(N/N=C/c1cccc(F)c1)c1c(O)c2c([nH]c1=O)CCCC2	TROY signal inh 53
CC1CC(C)(C)CC2(C1)NC(=O)N(CC(=O)Nc1ccc(N3CCCCC3)cc1)C2=O (stereo unspecified)	none
Cc1ccccc1CNC(=O)/C=C\C(=O)O	TROY signal inh 74.6
O=C(c1ccccc1)N1CCN(c2cc(Cl)nc3cc(-c4cccc(Cl)c4)nn23)CC1	none (no result: TRPM1 prom inh)
O=C(Nc1cccc(-c2nnc(-c3ccccc3)o2)c1)c1ccc(Br)o1	TROY signal inh 58.4
O=C(Nc1ccc(-c2nc3ccccc3o2)cc1)c1ccc(N2CCOCC2)c([N+](=O)[O-])c1	Shn3 3UTR inh 91
CSc1ncccc1C(=O)OCC(=O)c1cc(C)n(C)c1C	none
O=C(NCc1ccc(F)cc1)c1cc(C2CCCN(C(=O)CCCc3ccccc3)C2)on1 (stereo unspecified)	none (no result: TRPM1 prom inh, EBV LMP1 NFkB)
COCCN(CCOC)Cc1cc(=O)oc2cc(C)c(Cl)cc12	none (no result: TRPM1 prom inh, EBV LMP1 NFkB)
Cc1cc(N2CCOCC2)c2c(N)c(Br)cc(C)c2n1	EBV LMP1 NFkB 62.6
CC(=O)[C@H]1CC[C@@H](c2ccccc2)N(S(=O)(=O)c2ccc(C)cc2)C1	none (no result: TRPM1 prom inh, TROY signal inh, EBV LMP1 NFkB, TWEAK Fn14 block, Shn3 3UTR inh)
Cc1c(C(=O)Nc2ccc(F)cc2)oc2ccc(S(=O)(=O)N3CCCC3)cc12	none
CC1CCC2(CC1)NC(=O)N(NC(=O)c1cc3ccccc3o1)C2=O (stereo unspecified)	none
Cc1nn(-c2ccccc2)nc1C(=O)OCC(=O)N1CCC(C)CC1	none
CCc1cc(=O)oc2cc(OC(C)C(=O)N3CC[C@@]4(O)CCCC[C@H]4C3)ccc12 (stereo partly specified)	none (no result: TRPM1 prom inh, EBV LMP1 NFkB)
Cc1ccc(S(=O)(=O)Nc2cccc3ncccc23)s1	TRPM1 prom inh 99.6, TROY signal inh 85.1, TWEAK Fn14 block 107.7, HIF-2a inh 80.5
COc1ccc(/C=N/Nc2nc3ccccc3o2)cc1O	TWEAK Fn14 block 72
COc1ccccc1N(CCC#N)C(=O)COC(=O)CCC(=O)c1ccc(F)cc1	none
NS(=O)(=O)c1ccc(CCNc2nn3c(-c4cccc(OC(F)(F)F)c4)cnc3s2)cc1	TROY signal inh 72.0, TWEAK Fn14 block 93.9 (no result: TRPM1 prom inh, EBV LMP1 NFkB)
O=C(Nc1ccc2c(c1)OCCO2)NC1(C(F)(F)F)Oc2ccccc2O1	TWEAK Fn14 block 89 (no result: TRPM1 prom inh)
CC(=O)Nc1ccc(NS(=O)(=O)c2ccccc2)c2ccccc12	none
S=c1sc2c(Cl)ncnc2n1-c1ccccc1	TRPM1 prom inh 70.4, HIF-2a inh 83.8
Oc1ccc(-c2n[nH]c(C(F)(F)F)c2-c2ccccc2)c(O)c1	TWEAK Fn14 block 56.4, Shn3 3UTR inh 86.7
Cc1cc(Cl)ccc1OC(C)C(=O)N1CCCN(C(=O)C(C)Oc2ccc(Cl)cc2C)CC1 (stereo unspecified)	TWEAK Fn14 block 63
CC(C)c1ccc2oc(-c3cc(N)ccc3O)nc2c1	TROY signal inh 69, TWEAK Fn14 block 81
COc1ccc(-c2csc(NC(=O)c3ccccc3NS(=O)(=O)c3ccc(C)cc3)n2)cc1	TROY signal inh 69.9, TWEAK Fn14 block 92.9
S=C1NCN(CCc2ccccc2)CN1Cc1ccccc1	TWEAK Fn14 block 95.8
Cc1ccc2[nH]c(C(=O)N/N=C/c3ccccc3C(=O)O)c(-c3ccccc3)c2c1	none
Oc1c(CN2CCCCC2)cc(Br)c2cccnc12	TRPM1 prom inh 74.5, EBV LMP1 NFkB 71.8
COc1cc(/C=N/Nc2ccccn2)ccc1O	TROY signal inh 87.5, TWEAK Fn14 block 63.1
Cc1cc(N2CCN(C)CC2)nc2ccc(NC(=S)N3CCCCC3)cc12	TROY signal inh 54.0
CC(C)[C@H](NC(=O)c1ccccc1)C(=O)OCC(=O)c1c(N)n(C)c(=O)n(C)c1=O	none
C/C(=N\Nc1nc2ccccc2nc1C)c1ccccc1O	none
CC(C)c1ccc2c(c1)CC[C@H]1[C@](C)(CN)CCC[C@]21C	TRPM1 prom inh 102!
COc1ccc2cc1Oc1ccc(cc1)C[C@H]1c3c(cc(OC)c4c3Oc3c(ccc5c3[C@H](C2)N(C)CC5)O4)CCN1C	TRPM1 prom inh 91
COc1ccc(-c2cnc3c(NC=O)cc(-c4ccccc4OC)cn23)cc1OC	TWEAK Fn14 block 52.7 (no result: TRPM1 prom inh, EBV LMP1 NFkB)
COc1ccc(S(=O)(=O)N(C)CC(=O)Nc2ccccc2C(F)(F)F)cc1OC	TWEAK Fn14 block 74.0 (no result: TROY signal inh)
CCOC(=O)NC(=O)/C(C#N)=N\Nc1cccc(Cl)c1	TROY signal inh 55.7
COc1cccc2c1C(=O)c1c(O)c3c(c(O)c1C2=O)CC(O)(C(C)=O)CC3OC1CC(O)C(O)C(C)O1 (stereo unspecified)	TRPM1 prom inh 77
O=[N+]([O-])c1ccc(/C=N\NS(=O)(=O)c2ccc(F)cc2)o1	TWEAK Fn14 block 84
COc1ccc(C=O)c(-c2c(CCO)sc3ccccc23)c1	none (no result: TRPM1 prom inh, EBV LMP1 NFkB, Shn3 3UTR inh)
O=C(CCN1C(=O)NC2(CCCC2)C1=O)Nc1ccc(-c2nc3ccccc3s2)cc1	TWEAK Fn14 block 60.4
Cn1c(=O)c2c(nc(Oc3ccc4ccccc4c3)n2C)n(C)c1=O	TWEAK Fn14 block 51
CCn1c(C)cc(C(=O)COC(=O)c2cccnc2SC)c1C	none
CCCCc1ccc(NC(=O)C(=O)NCCN2CCN(Cc3ccc([N+](=O)[O-])cc3)CC2)cc1	Shn3 3UTR inh 94
CC(=O)C1=C(C)NC(SCC(=O)c2cc(Cl)ccc2Cl)=C(C#N)C1c1ccco1 (stereo unspecified)	Shn3 3UTR inh 81.2
Cc1nn(C)c(C)c1CNC(=O)c1cnn2c1NC(c1ccccc1)CC2C(F)(F)F (stereo unspecified)	none
COc1ccc(S(=O)(=O)Nc2ccc(F)cc2)cc1N(C)S(=O)(=O)c1ccc(Cl)cc1	none
CCCc1c(-c2ccc(O)cc2)nn(-c2ccc(O)cc2)c1-c1ccc(O)cc1	TROY signal inh 75
CCOc1ccc(C(=O)Nc2cc(C)ccn2)cc1	EBV LMP1 NFkB 53, TWEAK Fn14 block 77
